Data: PubChem BioAssay (NCI)
This is part of a sample that, as a whole, favours compounds with a hit. Of some 79,000 tested, about 15% had one in any assay. Unmarked numbers belong to inactive results. Active and inactive are the calls of the source. Cut-off read from the data, not from the text of the source: active = growth inhibition above about 70%; inactive = the rest.

Assay: NCI Yeast Anticancer Drug Screen. Data for the rad50 strain (AID 155);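 note: 0% = growth of vehicle-only cultures of the same strain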
Conditions: S. cerevisiae rad50 strain growth inhibition; at 50.0 µM (retest, dose inferred, filed as 5.0); active compounds read high
Procedure, shortened: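 Genetically altered yeast (DNA repair pathway); compound treatment; growth inhibition vs vehicle ctrl.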
In the case of Cc1[nH]nc(-c2ccon2)c1N=O, the growth inhibition is reported as 61%. Molecule O=C(O)CCC(=O)c1ccc(C2CCCC2)c2ccccc12 has a growth inhibition of 28%. CC12CC(Br)(Br)C(=O)C3C1CCCC32 showed a growth inhibition of 31%. With O=[N+]([O-])c1ccc(NSc2ccccc2)cc1 the growth inhibition was 98% (active). For CCC1CCC(CC)C1=O (configuration not stated), the growth inhibition was 5%. With Cc1cc(C(C)(CC(C)C)c2ccc(O)c(C)c2)ccc1O the growth inhibition was 99% (active). N#CC1C(=O)SC2c3ccccc3C(=O)c3ccccc3C12 (configuration not stated) gave a growth inhibition of 51%. COc1ccc(C2C3=C(CCCC3=O)Oc3cc4c(cc32)OCO4)cc1 (configuration not stated) showed a growth inhibition of 68%. CCC(c1cccc(O)c1)C(CC)c1cccc(O)c1 (configuration not stated) gave a growth inhibition of 55%. In the case of CCCCCCCCCCCC1C(C#N)C(=O)NC(=O)C1C#N (configuration not stated), the growth inhibition is reported as 92% (active). In the case of O=C(NNC(=O)c1cccc(C(=O)NNC(=O)c2ccc(Cl)c(Cl)c2)n1)c1ccc(Cl)c(Cl)c1, the growth inhibition is reported as 64%. In the case of CCOC(=O)CCC(NC(=O)c1ccc(NC(OC)c2nc3cc(C(F)(F)F)ccc3nc2-c2ccccc2)cc1)C(=O)OCC (configuration not stated), the growth inhibition is reported as 88% (active). Molecule CCOC(=O)c1c(C)[nH]c(CO)c1C has a growth inhibition of 14%. Work on S=C(NC(=S)Nc1ccc(Cl)cc1)Nc1ccc(Cl)cc1 yielded a growth inhibition of -4%. For O=S(=O)(c1ccc(OCC(O)COc2ccc(S(=O)(=O)c3ccc(OCC4CO4)cc3)cc2)cc1)c1ccc(OCC2CO2)cc1 (configuration not stated), the growth inhibition was -9%. With C=C(C)C(=O)OC1CC2=CC(CC3(C)OC3C3OC(=O)C(=C)C13)OC2=O (configuration not stated) the growth inhibition was 19%. c1ccc2c(c1)C[n+]1ccc3ccccc3c1-c1c3ccccc3cc[n+]1C2 gave a growth inhibition of 28%.
